Paper PMC5540273 (PLoS ONE, 2017)
“And” between values parts separate entries of the source, which are not always exact repeats. Equal entries are not always repeated. Where two headings read alike, the source gives them in different places.

What was measured:
MAP4K3 = details: concentration: 1 μM, replicates: in singlicate, n = 1
MAP4K4 = details: concentration: 1 μM, replicates: in singlicate, n = 1
MAP4K5 = details: concentration: 1 μM, replicates: in singlicate, n = 1
MAPKAPK2 = details: concentration: 1 μM, replicates: in singlicate; n = 1
MAPKAPK5 = details: concentration: 1 μM, replicates: in singlicate; n = 1
MARK1 = details: concentration: 1 μM, replicates: in singlicate, n = 1
MARK2 = details: concentration: 1 μM, replicates: in singlicate, n = 1
MARK3 = details: concentration: 1 μM, replicates: in singlicate, n = 1
MARK4 = details: concentration: 1 μM, replicates: in singlicate, n = 1
MAST1 = details: concentration: 1 μM, replicates: in singlicate; n = 1
MEK1 = tested on: T1, MEK1; details: concentration: 1 μM, replicates: in singlicate, n = 1
T1 construct: gene MAP2K1

MEK2 = tested on: T2, MEK2; details: concentration: 1 μM, replicates: in singlicate, n = 1
T2 construct: gene MAP2K2

MEK3 = tested on: T3, MEK3; details: concentration: 1 μM, replicates: in singlicate, n = 1
T3 construct: gene MAP2K3

MEK4 = tested on: T4, MEK4; details: concentration: 1 μM, replicates: in singlicate, n = 1
T4 construct: gene MAP2K4

MEK5 = tested on: T5, MEK5; details: concentration: 1 μM, replicates: in singlicate, n = 1
T5 construct: gene MAP2K5

MEK6 = tested on: T6, MEK6; details: concentration: 1 μM, replicates: in singlicate, n = 1
T6 construct: gene MAP2K6

MELK = details: concentration: 1 μM, replicates: in singlicate, n = 1
MERTK = details: concentration: 1 μM, replicates: in singlicate, n = 1
MET = details: concentration: 1 μM, replicates: in singlicate, n = 1
MINK = tested on: T7, MINK; details: concentration: 1 μM, replicates: in singlicate, n = 1
T7 construct: gene MINK1
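Note: KINOMEscan kinase panel screen.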

Fc1ccc(-c2ncn(CCCN3CCOCC3)c2-c2cccnc2)cc1 [SB-211743]
%Inh (MAP4K3): 11%
%Inh (MAP4K4): 0%
%Inh (MAP4K5): 4%
%Inh (MAPKAPK2): 0%
%Inh (MAPKAPK5): 0%
%Inh (MARK1): 3%
%Inh (MARK2): 5%
%Inh (MARK3): 0%
%Inh (MARK4): 16%
%Inh (MAST1): 0%
%Inh (MEK1): 27%
%Inh (MEK2): 44%
%Inh (MEK3): 26%
%Inh (MEK4): 15%
%Inh (MEK5): 15%
%Inh (MEK6): 0%
%Inh (MELK): 0%
%Inh (MERTK): 4%
%Inh (MET): 0%
%Inh (MINK): 16%

CCn1cnc2c(N)ncnc21 [GW345098]
%Inh (MAP4K3): 1%
%Inh (MAP4K4): 0%
%Inh (MAP4K5): 0%
%Inh (MAPKAPK2): 0%
%Inh (MAPKAPK5): 10%
%Inh (MARK1): 0%
%Inh (MARK2): 12%
%Inh (MARK3): 4%
%Inh (MARK4): 0%
%Inh (MAST1): 5%
%Inh (MEK1): 26%
%Inh (MEK2): 20%
%Inh (MEK3): 26%
%Inh (MEK4): 11%
%Inh (MEK5): 1%
%Inh (MEK6): 0%
%Inh (MELK): 0%
%Inh (MERTK): 25%
%Inh (MET): 2%
%Inh (MINK): 5%

Cc1nnc(-c2ccc3occ(-c4ccc(C(C)O)cc4)c3c2)o1 (centres unmarked)
%Inh (MAP4K3): 7%
%Inh (MAP4K4): 12%
%Inh (MAP4K5): 15%
%Inh (MAPKAPK2): 21%
%Inh (MAPKAPK5): 19%
%Inh (MARK1): 7%
%Inh (MARK2): 16%
%Inh (MARK3): 0%
%Inh (MARK4): 8%
%Inh (MAST1): 0%
%Inh (MEK1): 10%
%Inh (MEK2): 24%
%Inh (MEK3): 11%
%Inh (MEK4): 15%
%Inh (MEK5): 8%
%Inh (MEK6): 8%
%Inh (MELK): 12%
%Inh (MERTK): 3%
%Inh (MET): 5%
%Inh (MINK): 0%

NCCNS(=O)(=O)c1ccc(-c2ccnc3[nH]ccc23)cc1 [GSK977617]
%Inh (MAP4K3; 1 µM): 20% and 0%
%Inh (MAP4K4; 1 µM): 43% and 25%
%Inh (MAP4K5; 1 µM): 8% and 0%
%Inh (MAPKAPK2): 0%
%Inh (MAPKAPK5): 0%
%Inh (MARK1; 1 µM): 18% and 0%
%Inh (MARK2; 1 µM): 53% and 40%
%Inh (MARK3; 1 µM): 25% and 4%
%Inh (MARK4; 1 µM): 36% and 12%
%Inh (MAST1): 0%
%Inh (MEK1; 1 µM): 24% and 17%
%Inh (MEK2; 1 µM): 52% and 48%
%Inh (MEK3; 1 µM): 46% and 21%
%Inh (MEK4; 1 µM): 42% and 23%
%Inh (MEK5; 1 µM): 88% and 70%
%Inh (MEK6; 1 µM): 18% and 11%
%Inh (MELK; 1 µM): 99.2% and 95.2%
%Inh (MERTK; 1 µM): 73% and 57%
%Inh (MET; 1 µM): 20% and 0%
%Inh (MINK; 1 µM): 48% and 34%

Cl.Oc1cccc(Nc2ccnc3cc(-c4ccncc4)ccc23)c1 [GW494601]
%Inh (MAP4K3): 0%
%Inh (MAP4K4): 47%
%Inh (MAP4K5): 20%
%Inh (MAPKAPK2): 0%
%Inh (MAPKAPK5): 0%
%Inh (MARK1): 6%
%Inh (MARK2): 0%
%Inh (MARK3): 0%
%Inh (MARK4): 10%
%Inh (MAST1): 51%
%Inh (MEK1): 33%
%Inh (MEK2): 100%
%Inh (MEK3): 0%
%Inh (MEK4): 18%
%Inh (MEK5): 99.8%
%Inh (MEK6): 0%
%Inh (MELK): 0%
%Inh (MERTK): 46%
%Inh (MET): 0%
%Inh (MINK): 79%

O=C(Nc1cccc(-c2nn3ncccc3c2-c2ccnc(Nc3cccc(C(F)(F)F)c3)n2)c1)c1c(F)cccc1F [GSK299495]
%Inh (MAP4K3): 0%
%Inh (MAP4K4): 0%
%Inh (MAP4K5): 48%
%Inh (MAPKAPK2): 35%
%Inh (MAPKAPK5): 0%
%Inh (MARK1): 0%
%Inh (MARK2): 0%
%Inh (MARK3): 2%
%Inh (MARK4): 0%
%Inh (MAST1): 0%
%Inh (MEK1): 48%
%Inh (MEK2): 54%
%Inh (MEK3): 0%
%Inh (MEK4): 29%
%Inh (MEK5): 97.6%
%Inh (MEK6): 7%
%Inh (MELK): 0%
%Inh (MERTK): 51%
%Inh (MET): 0%
%Inh (MINK): 0%

Cc1nnc(-c2ccc3ncc(-c4ccc(S(C)=O)cc4)n3c2)o1 (centres unmarked)
%Inh (MAP4K3): 0%
%Inh (MAP4K4): 0%
%Inh (MAP4K5): 0%
%Inh (MAPKAPK2): 22%
%Inh (MAPKAPK5): 5%
%Inh (MARK1): 0%
%Inh (MARK2): 20%
%Inh (MARK3): 0%
%Inh (MARK4): 0%
%Inh (MAST1): 34%
%Inh (MEK1): 9%
%Inh (MEK2): 9%
%Inh (MEK3): 6%
%Inh (MEK4): 24%
%Inh (MEK5): 42%
%Inh (MEK6): 0%
%Inh (MELK): 4%
%Inh (MERTK): 0%
%Inh (MET): 15%
%Inh (MINK): 0%

CC(=O)Nc1ccc(COc2ccc(Nc3ccnc4cc(-c5ccccn5)ccc34)cc2)cc1.Cl [GW440148]
%Inh (MAP4K3): 0%
%Inh (MAP4K4): 0%
%Inh (MAP4K5): 0%
%Inh (MAPKAPK2): 0%
%Inh (MAPKAPK5): 2%
%Inh (MARK1): 0%
%Inh (MARK2): 0%
%Inh (MARK3): 8%
%Inh (MARK4): 0%
%Inh (MAST1): 16%
%Inh (MEK1): 51%
%Inh (MEK2): 70%
%Inh (MEK3): 0%
%Inh (MEK4): 0%
%Inh (MEK5): 99.5%
%Inh (MEK6): 18%
%Inh (MELK): 5%
%Inh (MERTK): 11%
%Inh (MET): 5%
%Inh (MINK): 11%

Cl.Nc1ncnc2occ(-c3ccc(NC(=O)Nc4cc(C(F)(F)F)ccc4F)cc3)c12 [SB-707548]
%Inh (MAP4K3): 77%
%Inh (MAP4K4): 92.9%
%Inh (MAP4K5): 99.7%
%Inh (MAPKAPK2): 15%
%Inh (MAPKAPK5): 0%
%Inh (MARK1): 0%
%Inh (MARK2): 32%
%Inh (MARK3): 26%
%Inh (MARK4): 0%
%Inh (MAST1): 0%
%Inh (MEK1): 15%
%Inh (MEK2): 57%
%Inh (MEK3): 0%
%Inh (MEK4): 23%
%Inh (MEK5): 91.4%
%Inh (MEK6): 10%
%Inh (MELK): 33%
%Inh (MERTK): 98.3%
%Inh (MET): 17%
%Inh (MINK): 62%

COc1ccc(S(=O)(=O)NC2CCN(c3cc(C)nc(Nc4cccc(C#N)c4)n3)CC2)cc1.O=C(O)C(F)(F)F [GSK1653539]
%Inh (MAP4K3): 0%
%Inh (MAP4K4): 0%
%Inh (MAP4K5): 0%
%Inh (MAPKAPK2): 0%
%Inh (MAPKAPK5): 0%
%Inh (MARK1): 0%
%Inh (MARK2): 12%
%Inh (MARK3): 0%
%Inh (MARK4): 0%
%Inh (MAST1): 0%
%Inh (MEK1): 0%
%Inh (MEK2): 0%
%Inh (MEK3): 0%
%Inh (MEK4): 0%
%Inh (MEK5): 1%
%Inh (MEK6): 0%
%Inh (MELK): 0%
%Inh (MERTK): 0%
%Inh (MET): 0%
%Inh (MINK): 0%
